# Values joined by “and” are separate entries in the source; they are usually repeats but may differ in a detail not shown here. Identical values can stand only once. About 6,200 (1.8%) of roughly 340,000 compounds were called active. Where a call stands in place of a potency, no number is given. About 10% were inconclusive and are not listed. The sample holds actives, similar compounds and a random draw of the others, so the mix is not that of the screen. Calls come from the whole dose curve; as a rule, active = well fitted activation curve with a large enough effect; inconclusive = small, poorly fitted or top-dose-only effect; inactive = no such curve, though single readings can be large or run the other way.
# Test: A quantitative high throughput screen for small molecules that induce DNA re-replication in SW480 colon adenocarcinoma cells. Note: nearly all actives have a fitted effect of over 55% in size.
# Conditions: Hoechst DNA content imaging, 48 h; series mostly up to 46.1 µM
# Summary of the method: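 Per well, 250 cells were exposed to pinned compound for 48 hr. Nuclear DNA was visualised with Hoechst (40 min, 37 C) and total object intensity recorded by fluorescence scanning.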
# Potency is the fitted concentration of half-maximal effect.
SMILES,Potency,re-replication activation
CC(=O)Nc1ccc(NC(=O)c2sc3nc4c(c(-c5ccc(C)cc5)c3c2N)CCC4)cc1,20.6 µM (active),–
CC(C)(C)C(=O)Nc1cccc(-c2ccc[nH]2)n1,inactive,–
Oc1ccc(/C=N/NC2=NCCCCC2)c(O)c1,inactive,–
CN(C)S(=O)(=O)c1cccc(NC(=S)NCc2ccc3c(c2)OCO3)c1,inactive,–
CCOC(=O)C1CCCN(C(=O)C2CCN(S(=O)(=O)c3ccc(Cl)c(C(F)(F)F)c3)CC2)C1 (stereo not given),inactive,–
COc1ccc(CNC(=O)COC(=O)C2=Cc3ccccc3OC2)cc1,inactive,–
Oc1ccc(Cl)c2c1CCC2,inactive,–
Cc1coc2c(O)cc3c(c12)OC1(N2CCCCC2)C(=O)NCCCC31 (stereo not given),20.6 µM (active) and 7.08 µM (active),–
CC1(C)CC(=O)C=C(Nc2ccccc2)C1,inactive,–
Cc1sc2nc(SCCO)n(-c3ccccc3)c(=O)c2c1C,inactive,–
CC1(C)C(=O)CCC2(C)C1=CCC1C2C(=O)CC2(C)C1CCC2(O)C(=O)CO (stereo not given),inactive,–
COC(=O)c1ccc(N2CCOCC2)c(NC(=O)c2ccc3c(c2)OCCO3)c1,inactive,–
C=CCn1c(SCC(=O)NCCCO)nc2sc3c(c2c1=O)CCC3,inactive,–
Cc1noc(C)c1S(=O)(=O)N(C)C[C@H]1Oc2c(NC(=O)Nc3ccc4c(c3)OCO4)cccc2C(=O)N([C@H](C)CO)C[C@@H]1C,inactive,–
COc1ccc(C(=O)CSc2nc(C)cc(C)n2)cc1[N+](=O)[O-],inactive,–
O=C1COc2ccc(C(=O)COC(=O)CCOc3ccccc3)cc2N1,inactive,–
Cc1c(C)n(Cc2ccc(Cl)cc2)c2ccc(C(=O)NCCCN3CCOCC3)cc12,20.6 µM (active),–
COc1ccc(C2=NOC(C(=O)NCc3ccco3)C2)cc1OC (stereo not given),13 µM (active),–
Cn1nc(-c2ccccc2)c(CSc2cccc(Cl)c2)c1Cl,16.4 µM (active),–
Cc1cc(C(=O)CCC(=O)NNC(=O)c2ccccc2O)c(C)s1,inactive,–
O=C1C(=O)N(c2ccccc2)C(c2ccccc2)C1c1ccccc1 (stereo not given),inactive,–
O=c1cc(-c2ccccc2)[nH]c2cc(F)ccc12,0.92 µM (active),–
O=C(CCl)Nc1ccc(Sc2ccc(NC(=O)CCl)cc2)cc1,4.61 µM (active),–
CN1CCC(N(C)C(=O)c2ccc(Cl)c(S(=O)(=O)Nc3ccc(Cl)cc3)c2)CC1,inactive,–

SMILES,Potency,re-replication activation
COc1cc(OC)cc(C(=O)N[C@H](C(=O)NNC(=O)c2ccc(Br)cc2)C(C)C)c1,inactive,–
CC1(C(=O)N/N=C/c2cc3c(cc2Br)OCO3)CC1(Br)Br (stereo not given),inactive,–
CCCCCCSc1ccc([C@@H]2[C@H]3C(=O)N(CC)C(=O)[C@H]3[C@]3(C(=O)OC)CCCCN23)cc1,inactive,–
COc1ccc(Nc2nnc(C)c3ccccc23)cc1,inactive,–
Cc1ccc(S(=O)(=O)NC[C@H]2O[C@@H](n3cnc4c(N)ncnc43)[C@H](O)[C@@H]2O)s1,inactive,–
Cc1ccc(C(=O)NNC(=O)c2ccc3c(c2)OCCO3)cc1,inactive,–
O=C(CSc1nc2ccccc2c(=O)n1Cc1ccc(F)cc1)NCC1CCCO1 (stereo not given),inactive,–
O=C1CC(c2ccccc2)C(c2ccccc2)=NN1 (stereo not given),inactive,–
COc1cccc(N2CCN(CC(=O)Nc3ccnn3C3CCCC3)CC2)c1,inactive,–
CC(OC(=O)CNC(=O)c1ccc(Cl)c([N+](=O)[O-])c1)C(=O)NCc1ccco1 (stereo not given),inactive,–
COc1cc(/C=N/NC(=O)CNC(=O)c2ccncc2)ccc1OC(C)=O,inactive,–
O=C1c2ccccc2C(=O)N1Cc1cc(-c2ccccc2Cl)no1,inactive,–
CCC1([N+](=O)[O-])COC(c2ccc(C)cc2)OC1 (stereo not given),inactive,–
COc1ccccc1-c1sc2ccccc2c1C#CC1(O)CCCCC1,inactive,–
Cc1ccc(C(C(=O)NCC2CCCO2)N(C(=O)c2snc(C(N)=O)c2N)c2ccc(C(C)C)cc2)o1 (stereo not given),18.4 µM (active),–
CCc1nc(C)cn1S(=O)(=O)c1cc([N+](=O)[O-])ccc1Cl,4.11 µM (active),–
CCCn1c(=NC(C)=O)c(C(=O)OCC)cc2c(=O)n3ccccc3nc21,inactive,–
O=C(COC(=O)c1cccnc1Cl)Nc1ccc(S(=O)(=O)N2CCOCC2)cc1,inactive,–
O=C(Nc1nnc(Cc2ccccc2)s1)c1cnccn1,inactive,–
CC(C(=O)N1CCc2ccccc21)N(C)CC(=O)Nc1ccc(F)cc1 (stereo not given),inactive,–
Cc1ccc(S(=O)(=O)c2nnn3c2nc(N2CCN(c4ccccn4)CC2)c2ccccc23)cc1,inactive,–
Cc1cccn2c(=O)c3cc(C#N)c(=O)n(CCCN4CCOCC4)c3nc12,inactive,–
O=C(c1cccs1)N1CCCC(c2nc(-c3ccc(F)cc3)no2)C1 (stereo not given),inactive,–
CCNC(=O)CSc1nc(-c2ccccc2)cs1,inactive,–

SMILES,Potency,re-replication activation
COc1ccc(CCNC(=O)COc2cc(C)cc3oc(=O)c(C)c(C)c23)cc1OC,inactive,–
CN(c1ccccc1)S(=O)(=O)c1ccc(Cl)c(C(=O)OCC(=O)NCc2ccco2)c1,inactive,–
COc1ccccc1C(=O)CSc1cccc[n+]1[O-],inactive,–
Cc1noc(C)c1NC(=O)Nc1ccc2c(c1)C(=O)N([C@H](C)CO)C[C@H](C)[C@@H](CN(C)S(=O)(=O)c1cn(C)cn1)O2,inactive,–
CC(C)(C)c1ccc(C(=O)NCC(=O)OCN2C(=O)c3ccccc3C2=O)cc1,inactive,–
CC(Oc1ccc2c(-c3ccccc3)cc(=O)oc2c1)C(=O)NC(Cc1c[nH]c2ccccc12)C(=O)O (stereo not given),inactive,–
COC(=O)C1=C(C)N(C)C(=O)NC1c1ccc([N+](=O)[O-])o1 (stereo not given),23.1 µM (active),–
CCCCCCc1cc2cc(-c3nnc(-c4ccccc4)o3)c(=O)oc2cc1O,3.55 µM (active),–
COCC(=O)N(C)[C@H]1C[C@H]2c3cc(Oc4ccccc4C)ccc3CCN2C(=O)[C@H]1[C@H](C)O,inactive,–
CC(=O)Nc1ccc(NC(=O)C(C)OC(=O)c2ccccc2C(=O)c2ccc(Cl)c([N+](=O)[O-])c2)cc1 (stereo not given),16.4 µM (active),–
COc1ccccc1CCNC(=O)C(=O)NCCC1CCCCN1S(=O)(=O)c1cccs1 (stereo not given),inactive,–
COc1ccc(C(=O)Nc2ccc(C3(C#N)CCCC3)cc2)cc1OC,inactive,–
COc1ccc(OCCNC(=O)c2cc(C3CC3)nc3c2cnn3C(C)C)cc1,inactive,–
CCN(CC)c1ccc(NC(=O)c2ccc(Cl)nc2)cc1,16.4 µM (active),–
CCOC(=O)c1ccccc1NC(=O)CSc1nc2c(sc(=S)n2CC)c(=O)[nH]1,inactive,–
Fc1ccc(N2N=C(c3cccs3)CC2c2ccco2)c(F)c1 (stereo not given),23.1 µM (active),–
COc1ccc(CCNC(=O)Cn2c(=O)n(CC3CCCO3)c(=O)c3ccccc32)cc1OC (stereo not given),inactive,–
Cc1ccc(O)c(-c2cc(C(=O)NCc3ccccc3)[nH]n2)c1,inactive,–
COc1ccccc1N1CCN(CC(=O)NC(=O)NCc2ccco2)CC1,5.8 µM (active),–
Cc1cccc(C)c1NC(=O)CN(C)C(=O)CCC(=O)c1ccccc1,inactive,–
S=C(NCC1COc2ccccc2O1)Nc1ccc(Br)cc1 (stereo not given),inactive,–
CC(=O)OCC(=O)C1(O)CCC2C3CC(C)C4=CC(=O)CCC4(C)C3C(O)CC21C (stereo not given),inactive,–
COc1ccc(CCNC(=O)C(=O)NCC2CCCN2S(=O)(=O)c2cccs2)cc1OC (stereo not given),inactive,–
CNC[C@H]1Oc2c(NC(=O)C3CCCCC3)cccc2C(=O)N([C@H](C)CO)C[C@@H]1C,–,4.46% [at 9.22 µM] (inactive)

SMILES,Potency,re-replication activation
CN(C)C(=O)CCc1ccc2c3c([nH]c2c1)[C@]1(C)[C@@H](C(=O)N2CCOCC2)C[C@H](CC(=O)NCCc2ccccn2)C(=O)N1CC3,inactive,–
O=C1Cc2cc(S(=O)(=O)Nc3cccc(F)c3)ccc2N1,inactive,–
O=C(N/N=C/c1c[nH]c2ccccc12)c1ccccc1O,inactive,–
CC[C@]1(C(=O)OC)[C@H]2C(=O)N(C)C(=O)[C@H]2[C@H]2CN(C)C(=NCc3ccccc3)N21,inactive,–
N#Cc1nc(-c2cccc3ccccc23)oc1N,inactive,–
COc1ccc(C(=O)Nc2cc(S(=O)(=O)N3CCCC3)ccc2Cl)cc1,inactive,–
CCOC(=O)C1(CCOc2ccccc2)CCN(Cc2cc(OC)c(O)cc2Cl)CC1,inactive,–
Cc1ccccc1N1CCN(C(=O)c2cccnc2)CC1,inactive,–
Cc1ccc(NC(=O)c2csc3c2CCCC3)cc1,inactive,–
COc1ccc(C(=O)NCC(=O)N/N=C/c2ccc([N+](=O)[O-])o2)cc1OC,11.6 µM (active),–
O=C(CN1C(=O)C2C3CCC(C3)C2C1=O)Oc1ccc2ccccc2c1 (stereo not given),inactive,–
CC(C)(C)C1CCC(=NNC(=O)c2cc(-c3ccccc3)n[nH]2)CC1 (stereo not given),inactive,–
O=[N+]([O-])c1ccc(C=NN=Cc2ccc([N+](=O)[O-])cc2)cc1,inactive,–
CCc1ccc(C(CNc2nc(C(F)(F)F)nc3ccccc23)N(C)C)cc1 (stereo not given),20.6 µM (active),–
O=C(CC1SC(N2CCOCC2)=NC1=O)Nc1ccccc1F (stereo not given),inactive,–
Cc1cccc(NC(=O)c2cc([N+](=O)[O-])ccc2N2CCN(C)CC2)c1,inactive,–
C/C(CC(=O)NCc1ccc(Cl)cc1)=N\NC(=O)COc1ccc(C)cc1Br,14.6 µM (active),–
CS(=O)(=O)c1sc2nc(-c3ccccc3)cc(-c3ccccc3)c2c1N,11.2 µM (active),–
CCc1cc2c(=O)n(-c3ccccc3)c(SCC(=O)O)nc2s1,18.4 µM (active),–
COc1ccc(-c2nnc(SC(C)C(=O)NC3CC3)o2)cc1 (stereo not given),inactive,–
Cc1cn(C2CC(O)C(CO)O2)c(=O)n(CCCc2ccccc2)c1=O (stereo not given),inactive,–
COC(=O)[C@]1(C)N[C@H](CN(C)C(=O)c2ccc(C(C)(C)C)cc2)[C@@H]2C(=O)N(C)C(=O)[C@@H]21,inactive,–
COc1ccccc1NC(=O)N(O)C1(C#N)CCCCC1,inactive,–
